Results on 28 compounds are retold here after PubChem BioAssay (NCATS).

For assay [1], the target named is Glutathione peroxidase 1 (Homo sapiens) (UniProt P07203). Briefly: Primary qHTS Assay for Inhibitors of Recombinant Selenoprotein Glutathione Peroxidase 1 (GPX1) (AID 1845191). Further: nearly all actives have a fitted effect of over 65% in size. On activity, negative = inhibition: on the % scale 0 is the no-effect control and ±100 the full control effect. In a few lines:
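Recombinant GPX1 (10 nM final) was preincubated with compound for 30 min at room temperature, then reacted with 1 mM GSH, 0.5 mM CHP, 0.5 mM NADPH and 100 nM glutathione reductase; NADPH fluorescence (340/450 nm) was read at 0 and 15 min.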

Assay [2] deals with Phospholipid hydroperoxide glutathione peroxidase GPX4 (Homo sapiens) (UniProt P36969). The assay can be described thus: Primary qHTS Assay for Inhibitors of Recombinant Selenoprotein Glutathione Peroxidase 4 (GPX4) (AID 1845192). Further: nearly all actives have a fitted effect of over 65% in size. Further: potency means the concentration at half of the fitted maximal effect. On activity change, negative = inhibition: on the % scale 0 is the no-effect control and ±100 the full control effect. In a few lines: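 GR-coupled readout: 100 nM GR, 1 mM GSH, 0.5 mM NADPH; NADPH fluorescence (ex 340/em 450 nm) read at t=0 and after 15 min RT. GPX4 200 nM, preincubated 30 min with compound; substrate 0.5 mM CHP.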
In general terms: qHTS replaces the single test concentration by a dilution series.

A short description of assay [3]: qHTS profiling for inhibitors of Plasmodium falciparum proliferation (AID 504749). Further: nearly all actives have a fitted effect of over 60% in size. Further: potency means the concentration at half of the fitted maximal effect.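 On activity, negative = inhibition: 0% = DMSO vehicle and full inhibition = artemisinin control.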 To be noted: P. falciparum in erythrocytes, SYBR Green DNA, 72 h. A digest of the protocol:
(§1)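 Parasite proliferation within erythrocytes, 72 h exposure. Endpoint: SYBR Green I fluorescence after overnight lysis at room temperature. Controls: 0.29 uM artemisinin, DMSO.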

The test system of another assay is 3D7. The description is as above. Conditions: P. falciparum in erythrocytes, SYBR Green DNA, 72 h; series mostly up to 28.7 µM. In a few lines:
as §1

Where [4] appears, read: at 28.7 µM (top of the series), parasite line A.
[5] abbreviates: at 28.7 µM (top of the series), parasite line B.

Inconclusive results are not listed. A number with no mark means an inactive call. Active and inactive are the calls of the source. The call rests on the fitted dose curve; in most records, active means well fitted inhibition curve with a large enough effect; inconclusive means small, poorly fitted or top-dose-only effect; inactive means flat fitted curve, though single readings scatter.

Chain of Glutathione peroxidase 1 (Homo sapiens) (P07203 whole entry, looked up): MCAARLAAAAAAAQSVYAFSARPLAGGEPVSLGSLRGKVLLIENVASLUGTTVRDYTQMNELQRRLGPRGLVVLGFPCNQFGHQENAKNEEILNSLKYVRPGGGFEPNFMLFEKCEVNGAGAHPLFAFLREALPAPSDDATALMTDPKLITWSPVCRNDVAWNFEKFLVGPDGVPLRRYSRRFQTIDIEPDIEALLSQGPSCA
Chain of Phospholipid hydroperoxide glutathione peroxidase GPX4 (Homo sapiens) (P36969 whole entry, looked up): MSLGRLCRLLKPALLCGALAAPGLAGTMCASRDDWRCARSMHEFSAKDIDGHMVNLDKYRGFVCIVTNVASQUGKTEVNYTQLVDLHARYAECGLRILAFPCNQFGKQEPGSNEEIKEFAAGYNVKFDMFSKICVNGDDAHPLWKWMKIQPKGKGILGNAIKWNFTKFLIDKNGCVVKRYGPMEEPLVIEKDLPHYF

Turning to `COc1cc2c(cc1OC)[C@@H](Cc1cc(OC)c(OC)c(OC)c1)[N+](C)(CCCOC(=O)CC/C=C/CCC(=O)OCCC[N+]1(C)CCc3cc(OC)c(OC)cc3[C@H]1Cc1cc(OC)c(OC)c(OC)c1)CC2` (stereo not given in full), the Potency entry (in assay [1]; in assay [2]; in the assay on 3D7) was “inactive” throughout. Besides, the activity, negative = inhibition in assay [3] (setting [4]) is 0.013%; in assay [3] (setting [5]) it was -1.97%.
On to `CCCCC[C@H](O)/C=C/[C@@H]1[C@H]2C/C(=C/CCCC(=O)O)O[C@H]2C[C@H]1O`, for which the Potency result (in assay [1]; in assay [2]; with 3D7) was “inactive” throughout. Further, the activity, negative = inhibition is -0.331% in assay [3] (setting [4]) and 0.715% in assay [3] (setting [5]).
Turning to `COC(=O)CCC[N+](C)(C)C`, the Potency entry (in assay [1]; in assay [2]; in the assay on 3D7) was “inactive” throughout. Also, the activity, negative = inhibition is 18.8% in assay [3] (setting [4]) and 3.25% in assay [3] (setting [5]).
For the compound `CC(C)(C)c1ccc2c(S(=O)(=O)O)c(C(C)(C)C)ccc2c1`, the Potency result (in assay [1]; in the assay with 3D7) was “inactive” throughout. For the same compound, the Potency in assay [2] was 12.6 µM (active). For the same compound, the activity, negative = inhibition was 16.3% in assay [3] (setting [4]) and 12.2% in assay [3] (setting [5]).
`CC(CC=O)CCCC(C)(C)O` (stereo not given): the Potency result (in assay [1]; in assay [2]; in the assay with 3D7) was “inactive” throughout. In addition, the activity, negative = inhibition is 15.9% in assay [3] (setting [4]) and 2.33% in assay [3] (setting [5]).
On to `O=[N+]([O-])c1c(Cl)cccc1-c1c[nH]cc1Cl`, for which the Potency result (in assay [1]; in assay [2]; in the assay on 3D7) was “inactive” each time. Moreover, the activity, negative = inhibition is -12.9% in assay [3] (setting [4]) and -18.4% in assay [3] (setting [5]).
Turning to `O=C(O[C@H]1CN2CCC1CC2)N1CCc2ccccc2[C@@H]1c1ccccc1`, the Potency result (in assay [1]; in assay [2]; with 3D7) was “inactive” each time. Further, the activity, negative = inhibition in assay [3] (setting [4]) is -23.3%; in assay [3] (setting [5]), -19.3%.
`O=P(O)(O)CP(=O)(O)O`: the Potency result (in assay [1]; in assay [2]; with 3D7) was “inactive” throughout. Moreover, the activity, negative = inhibition is 11.8% in assay [3] (setting [4]) and 12.6% in assay [3] (setting [5]).
In the case of `O=C1CCC(=O)N1CO`, the Potency entry (in assay [1]; in assay [2]; in the assay on 3D7) was “inactive” throughout. Moreover, the activity, negative = inhibition in assay [3] (setting [4]) is -2.35%; in assay [3] (setting [5]), 7.84%.
On to `Cc1ncc(C[n+]2csc(CCOP(=O)(O)OP(=O)(O)O)c2C)c(N)n1`, for which the activity, negative = inhibition was -4.18% [at 0.4 µM] in assay [1], -0.174% in assay [3] (setting [4]) and 5.83% in assay [3] (setting [5]). Also, the activity change, negative = inhibition in assay [2] is -9.41% [at 0.409 µM]. For the same compound, the Potency entry in the assay with 3D7 was “inactive”.
Consider `CC1(O)CCC(C(C)(C)O)CC1` (stereo not given), for which the Potency result (in assay [1]; in assay [2]; in the assay on 3D7) was “inactive” each time. Further, the activity, negative = inhibition in assay [3] (setting [4]) is -2.29%; in assay [3] (setting [5]), 4.1%.
Consider `OCCCNc1ccccc1`, for which the Potency result (in assay [1]; in assay [2]; with 3D7) was “inactive” each time. The activity, negative = inhibition in assay [3] (setting [4]) was 8.17%; in assay [3] (setting [5]), 6.74%.
Regarding `NC(=S)NS(=O)(=O)c1ccc(N)cc1`, the Potency entry (in assay [1]; in assay [2]; in the assay on 3D7) was “inactive” in each case. Also, the activity, negative = inhibition in assay [3] (setting [4]) was -3.33%; in assay [3] (setting [5]) it was -5.51%.
As for `CC(CCc1ccc(O)cc1)NCC(O)c1ccc(O)cc1` (stereo not given), the Potency entry (in assay [1]; in assay [2]; with 3D7) was “inactive” in each case. The activity, negative = inhibition in assay [3] (setting [4]) was 1.25%; in assay [3] (setting [5]), 15.8%.
For `CCN(CC)CCOC(=O)c1cccnc1`, the Potency entry (in assay [1]; in assay [2]; in the assay on 3D7) was “inactive” in each case. For the same compound, the activity, negative = inhibition is -11.6% in assay [3] (setting [4]) and -3.84% in assay [3] (setting [5]).
Take `COc1ccc2c(c1)OC(C)(C)C(c1ccccc1)C2c1ccc(OCCN2CCCC2)cc1` (stereo not given): the Potency entry in assay [1] and in assay [2] was “inactive” each time. In addition, the Potency in assay [3] (parasite line A) is 2.24 µM (active); in assay [3] (parasite line B) it was 3.98 µM (active); in the assay with 3D7, 3.16 µM (active).
`CN1C(=O)C[C@@H](C(=O)N[C@@H](Cc2cnc[nH]2)C(=O)N2CCC[C@H]2C(N)=O)NC1=O`: the Potency entry (in assay [1]; in assay [2]; in the assay on 3D7) was “inactive” in each case. The results for the activity, negative = inhibition in assay [3] (setting [4]) and in assay [3] (setting [5]) were 13.6% and -7.4%, respectively.
As to `COc1ccc2c(=O)c(C)c(-c3ccccc3)oc2c1CN(C)C`, the Potency result (in assay [1]; in assay [2]; with 3D7) was “inactive” each time. For the same compound, the activity, negative = inhibition in assay [3] (setting [4]) was -2.15%; in assay [3] (setting [5]), -7.38%.
For the compound `CC(C)c1nc(N(C)S(C)(=O)=O)nc(-c2ccc(F)cc2)c1/C=C/C(O)CC(O)CC(=O)O` (stereo not given), the Potency result (in assay [1]; in assay [2]; in the assay on 3D7) was “inactive” in each case. The results for the activity, negative = inhibition in assay [3] (setting [4]) and in assay [3] (setting [5]) were 3.93% and -1.83%, respectively.
Consider `CN(C)c1ccc(C(=C2C=CC(=[N+](C)C)C=C2)c2c(O)c(S(=O)(=O)[O-])cc3cc(S(=O)(=O)O)ccc23)cc1`, for which the Potency result (in assay [1]; in assay [2]; with 3D7) was “inactive” in each case. Besides, the activity, negative = inhibition in assay [3] (setting [4]) is -15.9%; in assay [3] (setting [5]), -17.8%.
As for `CS(=O)(=O)c1ccc([C@@H](O)[C@@H](COC(=O)CN)NC(=O)C(Cl)Cl)cc1`, the Potency result (in assay [1]; in assay [2]; in the assay with 3D7) was “inactive” throughout. Moreover, the activity, negative = inhibition is -27.9% in assay [3] (setting [4]) and -23.7% in assay [3] (setting [5]).
Regarding `Cc1nc(NS(=O)(=O)c2ccc(N)cc2)nc(C)c1Br`, the Potency result (in assay [1]; in assay [2]; in the assay with 3D7) was “inactive” each time. Also, the figures for the activity, negative = inhibition in assay [3] (setting [4]) and in assay [3] (setting [5]) were 7.52% and -0.222%, respectively.
On to `CCCCCCCCCCCCCCCCCC(=O)OCC(C)O` (stereo not given), for which the Potency entry (in assay [1]; in assay [2]; in the assay on 3D7) was “inactive” throughout. Moreover, the activity, negative = inhibition in assay [3] (setting [4]) is 4.03%; in assay [3] (setting [5]), -12.1%.
`CC1=CC(=C(c2ccc(N)cc2)c2ccc(N)cc2)C=CC1=N`: the Potency result in assay [1] and in assay [2] was “inactive” in each case. Also, the Potency in assay [3] (parasite line A) was 1.41 µM (active); in assay [3] (parasite line B) it was 1.26 µM (active); in the assay with 3D7, 0.891 µM (active).
Take `CCCCCCCCCC(=O)NO`: the Potency entry (in assay [1]; in assay [2]; with 3D7) was “inactive” in each case. Moreover, the activity, negative = inhibition was -20% in assay [3] (setting [4]) and -16.7% in assay [3] (setting [5]).
Consider `CCCOc1cc(N)ccc1C(=O)OCCN(CC)CC`, for which the Potency entry (in assay [1]; in assay [2]; with 3D7) was “inactive” in each case. In addition, the activity, negative = inhibition in assay [3] (at 12.8 µM (top of the series), parasite line A) was -3.32%; in assay [3] (at 12.8 µM (top of the series), parasite line B), 4.44%.
Turning to `C=CCOc1ccc(CC(=O)O)cc1Cl`, the Potency result (in assay [1]; in assay [2]; with 3D7) was “inactive” throughout. For the same compound, the activity, negative = inhibition in assay [3] (setting [4]) is 8.56%; in assay [3] (setting [5]), 1.68%.
With `COc1ccc(-c2noc(CC(=O)O)c2-c2ccc(OC)cc2)cc1`, the Potency result (in assay [1]; in assay [2]; in the assay with 3D7) was “inactive” in each case. For the same compound, the activity, negative = inhibition in assay [3] (setting [4]) is 5.47%; in assay [3] (setting [5]), 9.58%.
